# Source: PubChem BioAssay (NCI)
# About 79,000 compounds went through this panel and 15% of them were active in at least one assay; those are over-represented in the sample as a whole. A number with no mark means an inactive call. Active and inactive are the calls of the source. Rule as the data show it: active = growth inhibition above about 70%; inactive = the rest.
# Key:
# [1] = NCI Yeast Anticancer Drug Screen. Data for the rad52 strain (AID 147);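 also: 0% = growth of vehicle-treated control cultures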; conditions: S. cerevisiae rad52 mutant growth inhibition, active compounds read high
# In short: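 Inhibition of yeast growth, referenced to vehicle controls, was the measured output for a strain with defective DNA damage repair.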
# [2] = NCI Yeast Anticancer Drug Screen. Data for the rad50EPP+ strain (AID 151);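 also: 0% = growth of vehicle-treated control cultures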; conditions: S. cerevisiae rad50 mutant strain, active compounds read high
# In short: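 Genetically defined yeast (rad50EPP+, DNA damage repair alteration) is grown with compound, and inhibition of growth is expressed relative to vehicle-treated controls.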
# [3] = NCI Yeast Anticancer Drug Screen. Data for the mgt1 strain (AID 153); conditions: S. cerevisiae mgt1 mutant growth inhibition, active compounds read high
# In short: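 In the mgt1 strain, test compounds were added and growth inhibition was determined relative to vehicle-treated controls.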
# [4] = NCI Yeast Anticancer Drug Screen. Data for the rad50 strain (AID 155);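 also: 0% = growth of vehicle-only cultures of the same strain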; conditions: S. cerevisiae rad50 strain growth inhibition, active compounds read high
# In short: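 Readout: growth inhibition relative to vehicle-treated cultures. Compound exposure was carried out in a genetically defined yeast strain deficient in DNA damage repair.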
# [5] = NCI Yeast Anticancer Drug Screen. Data for the mec2-1 strain (AID 157); conditions: S. cerevisiae mec2-1 strain, active compounds read high
# In short: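 Each compound was tested on mec2-1 yeast, a strain altered in DNA damage repair or cell cycle control. Growth inhibition is reported relative to vehicle.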
# [6] = NCI Yeast Anticancer Drug Screen. Data for the rad14 strain (AID 159);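 also: 0% = growth of vehicle-treated control cultures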; conditions: S. cerevisiae rad14 strain growth inhibition, active compounds read high
# In short: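 Growth inhibition vs vehicle controls; genetically altered yeast strain (DNA damage repair defect) treated with test compounds.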
# [7] = NCI Yeast Anticancer Drug Screen. Data for the sgs1 mgt1 strain (AID 161);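 also: 0% = growth of cultures given vehicle only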; conditions: S. cerevisiae sgs1 mgt1 strain, active compounds read high
# In short: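 Genetically altered yeast, compound exposure, growth inhibition relative to vehicle.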
# [8] = NCI Yeast Anticancer Drug Screen. Data for the CLN2oe strain (AID 163);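 also: 0% = growth of vehicle-only control cultures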; conditions: S. cerevisiae CLN2oe strain, active compounds read high
# In short: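 First, the altered yeast strain was treated with each compound; second, its growth was measured; finally, inhibition was derived by comparison with vehicle controls.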
# [9] = NCI Yeast Anticancer Drug Screen. Data for the bub3 strain (AID 167); conditions: S. cerevisiae bub3 mutant strain, active compounds read high
# In short: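 Readout: yeast growth inhibition, expressed relative to vehicle-only wells. The test organism is a mutant strain from a panel with lesions in DNA repair or checkpoint genes.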
# [10] = NCI Yeast Anticancer Drug Screen. Data for the mlh1 strain (AID 171);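 also: 0% = growth of vehicle-treated control cultures of the same strain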; conditions: S. cerevisiae mlh1 strain growth inhibition, active compounds read high
# In short: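 Inhibition values reflect reduced yeast growth in the presence of compound, referenced to vehicle controls, using a strain chosen for its alteration in DNA repair or cell cycle control.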
# [11] = NCI Yeast Anticancer Drug Screen. Data for the sgs1 strain (AID 173);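 also: 0% = growth of vehicle-only control cultures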; conditions: S. cerevisiae sgs1 mutant, active compounds read high
# In short: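 Vehicle-treated cultures served as reference for growth inhibition of a yeast strain altered in DNA damage repair or cell cycle control after compound exposure.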
# [12] = NCI Yeast Anticancer Drug Screen. Data for the mlh1 rad18 strain (AID 175); conditions: S. cerevisiae mlh1 rad18 strain growth inhibition, active compounds read high
# In short: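 Inhibition values reflect reduced growth of mutant yeast versus vehicle-treated controls following compound exposure; the mutations affect DNA damage repair.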
# [13] = NCI Yeast Anticancer Drug Screen. Data for the rad18 strain (AID 177); conditions: S. cerevisiae rad18 mutant growth inhibition, active compounds read high
# In short: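 Steps: expose repair-mutant yeast to compound; measure growth; express as inhibition relative to vehicle control.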
# [14] = NCI Yeast Anticancer Drug Screen. Data for the wt1 strain (AID 149);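 also: 0% = growth of vehicle-treated wt1 cultures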; conditions: S. cerevisiae wt1 strain (SPY 50644) growth inhibition, active compounds read high
# In short: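 Growth inhibition read against vehicle controls after compound exposure of the wt1 yeast strain.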
# [15] = NCI Yeast Anticancer Drug Screen. Data for the cln2 rad14 strain (AID 165);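 also: 0% = growth equal to vehicle treated cultures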; conditions: S. cerevisiae cln2 rad14 strain, active compounds read high
# In short: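 Test compounds were added to cln2 rad14 yeast cultures; inhibition of growth was then determined by comparison with vehicle treatment.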
# [16] = NCI Yeast Anticancer Drug Screen. Data for the wt2 strain (AID 169);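 also: 0% = growth of vehicle-treated yeast cultures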; conditions: S. cerevisiae wt2 strain growth inhibition, active compounds read high
# In short: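 The panel's yeast strains carry defined changes in DNA repair or cell cycle genes. Each strain is grown with compound, and growth loss is scored relative to vehicle.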
# [17] = at 5.0 µM (retest, dose inferred, filed as 0.5)
# [18] = at 50.0 µM (retest, dose inferred, filed as 5.0)
smiles,measurement,setting,value
FC(F)(F)c1cc(NC(=S)N2c3ccccc3-n3cccc3C2c2cccnc2)cc(C(F)(F)F)c1 (stereo not drawn),growth inhibition,[1]; at 1.2 µM,-3%
same,growth inhibition,[1]; at 3.7 µM,-5%
same,growth inhibition,[1]; at 11.0 µM,-9%
same,growth inhibition,[1]; at 33.0 µM,-3%
same,growth inhibition,[1]; at 100.0 µM,-4%
same,growth inhibition,[2]; at 1.2 µM,1%
same,growth inhibition,[2]; at 3.7 µM,6%
same,growth inhibition,[2]; at 11.0 µM,18%
same,growth inhibition,[2]; at 33.0 µM,42%
same,growth inhibition,[2]; at 100.0 µM,57%
same,growth inhibition,[3]; at 1.2 µM,-10%
same,growth inhibition,[3]; at 3.7 µM,-5%
same,growth inhibition,[3]; at 11.0 µM,-17%
same,growth inhibition,[3]; at 33.0 µM,-36%
same,growth inhibition,[3]; at 100.0 µM,-17%
same,growth inhibition,[4]; at 1.2 µM,-13%
same,growth inhibition,[4]; at 3.7 µM,-3%
same,growth inhibition,[4]; [17],10%
same,growth inhibition,[4]; at 11.0 µM,9%
same,growth inhibition,[4]; at 33.0 µM,3%
same,growth inhibition,[4]; [18],57%
same,growth inhibition,[4]; at 50.0 µM,74.7% (active)
same,growth inhibition,[4]; at 100.0 µM,2%
same,growth inhibition,[5]; at 1.2 µM,-5%
same,growth inhibition,[5]; at 3.7 µM,-4%
same,growth inhibition,[5]; [17],-6%
same,growth inhibition,[5]; at 11.0 µM,-2%
same,growth inhibition,[5]; at 33.0 µM,-1%
same,growth inhibition,[5]; [18],51%
same,growth inhibition,[5]; at 50.0 µM,47.1%
same,growth inhibition,[5]; at 100.0 µM,-1%
same,growth inhibition,[6]; at 1.2 µM,2%
same,growth inhibition,[6]; at 3.7 µM,0%
same,growth inhibition,[6]; at 11.0 µM,-1%
same,growth inhibition,[6]; at 33.0 µM,-3%
same,growth inhibition,[6]; at 100.0 µM,-5%
same,growth inhibition,[7]; [17],-3%
same,growth inhibition,[7]; [18],69%
same,growth inhibition,[7]; at 50.0 µM,44.5%
same,growth inhibition,[8]; at 1.2 µM,-3%
same,growth inhibition,[8]; at 3.7 µM,-2%
same,growth inhibition,[8]; at 11.0 µM,2%
same,growth inhibition,[8]; at 33.0 µM,-1%
same,growth inhibition,[8]; at 100.0 µM,-5%
same,growth inhibition,[9]; at 1.2 µM,-1%
same,growth inhibition,[9]; at 3.7 µM,-5%
same,growth inhibition,[9]; [17],-3%
same,growth inhibition,[9]; at 11.0 µM,-5%
same,growth inhibition,[9]; at 33.0 µM,-4%
same,growth inhibition,[9]; [18],45%
same,growth inhibition,[9]; at 50.0 µM,26.4%
same,growth inhibition,[9]; at 100.0 µM,-9%
same,growth inhibition,[10]; at 1.2 µM,-2%
same,growth inhibition,[10]; at 3.7 µM,-1%
same,growth inhibition,[10]; at 11.0 µM,-4%
same,growth inhibition,[10]; at 33.0 µM,-4%
same,growth inhibition,[10]; at 100.0 µM,6%
same,growth inhibition,[11]; at 1.2 µM,-8%
same,growth inhibition,[11]; at 3.7 µM,-3%
same,growth inhibition,[11]; at 11.0 µM,-2%
same,growth inhibition,[11]; at 33.0 µM,-2%
same,growth inhibition,[11]; at 100.0 µM,1%
same,growth inhibition,[12]; [17],-7%
same,growth inhibition,[12]; [18],69%
same,growth inhibition,[12]; at 50.0 µM,70.7% (active)
same,growth inhibition,[13]; at 1.2 µM,-1%
same,growth inhibition,[13]; at 3.7 µM,-6%
same,growth inhibition,[13]; at 11.0 µM,0%
same,growth inhibition,[13]; at 33.0 µM,-2%
same,growth inhibition,[13]; at 100.0 µM,-2%
O=C1Nc2ccc(Cl)c(I)c2C1=O,growth inhibition,[14]; at 1.2 µM,-11%
same,growth inhibition,[14]; at 3.7 µM,-13%
same,growth inhibition,[14]; at 11.0 µM,-11%
same,growth inhibition,[14]; at 33.0 µM,-14%
same,growth inhibition,[14]; at 100.0 µM,45%
same,growth inhibition,[2]; at 1.2 µM,28%
same,growth inhibition,[2]; at 3.7 µM,35%
same,growth inhibition,[2]; at 11.0 µM,44%
same,growth inhibition,[2]; at 33.0 µM,65%
same,growth inhibition,[2]; at 100.0 µM,79% (active)
same,growth inhibition,[3]; at 1.2 µM,-11%
same,growth inhibition,[3]; at 3.7 µM,-13%
same,growth inhibition,[3]; at 11.0 µM,-5%
same,growth inhibition,[3]; at 33.0 µM,-3%
same,growth inhibition,[3]; at 100.0 µM,59%
same,growth inhibition,[4]; at 1.2 µM,-6%
same,growth inhibition,[4]; at 3.7 µM,-11%
same,growth inhibition,[4]; [17],-13%
same,growth inhibition,[4]; at 11.0 µM,-23%
same,growth inhibition,[4]; at 33.0 µM,26%
same,growth inhibition,[4]; [18],60%
same,growth inhibition,[4]; at 50.0 µM,35.5%
same,growth inhibition,[4]; at 100.0 µM,88% (active)
same,growth inhibition,[5]; at 1.2 µM,2%
same,growth inhibition,[5]; at 3.7 µM,16%
same,growth inhibition,[5]; [17],3%
same,growth inhibition,[5]; at 11.0 µM,16%
same,growth inhibition,[5]; at 33.0 µM,10%
same,growth inhibition,[5]; [18],6%
same,growth inhibition,[5]; at 50.0 µM,62.4%
same,growth inhibition,[5]; at 100.0 µM,58%
same,growth inhibition,[6]; at 1.2 µM,8%
same,growth inhibition,[6]; at 3.7 µM,-1%
same,growth inhibition,[6]; at 11.0 µM,1%
same,growth inhibition,[6]; at 33.0 µM,11%
same,growth inhibition,[6]; at 100.0 µM,84% (active)
same,growth inhibition,[7]; [17],-1%
same,growth inhibition,[7]; [18],17%
same,growth inhibition,[7]; at 50.0 µM,41.9%
same,growth inhibition,[8]; at 1.2 µM,5%
same,growth inhibition,[8]; at 3.7 µM,21%
same,growth inhibition,[8]; at 11.0 µM,-1%
same,growth inhibition,[8]; at 33.0 µM,5%
same,growth inhibition,[8]; at 100.0 µM,47%
same,growth inhibition,[15]; [17],1%
same,growth inhibition,[15]; [18],32%
same,growth inhibition,[15]; at 50.0 µM,37.1%
same,growth inhibition,[9]; at 1.2 µM,-14%
same,growth inhibition,[9]; at 3.7 µM,-5%
same,growth inhibition,[9]; [17],-23%
same,growth inhibition,[9]; at 11.0 µM,-4%
same,growth inhibition,[9]; at 33.0 µM,5%
same,growth inhibition,[9]; [18],70% (active)
same,growth inhibition,[9]; at 50.0 µM,79% (active)
same,growth inhibition,[9]; at 100.0 µM,90% (active)
same,growth inhibition,[16]; at 1.2 µM,-1%
same,growth inhibition,[16]; at 3.7 µM,0%
same,growth inhibition,[16]; at 11.0 µM,3%
same,growth inhibition,[16]; at 33.0 µM,2%
same,growth inhibition,[16]; at 100.0 µM,52%
same,growth inhibition,[10]; at 1.2 µM,31%
same,growth inhibition,[10]; at 3.7 µM,29%
same,growth inhibition,[10]; at 11.0 µM,27%
same,growth inhibition,[10]; at 33.0 µM,36%
same,growth inhibition,[10]; at 100.0 µM,83% (active)
same,growth inhibition,[11]; at 1.2 µM,21%
same,growth inhibition,[11]; at 3.7 µM,23%
same,growth inhibition,[11]; at 11.0 µM,26%
same,growth inhibition,[11]; at 33.0 µM,36%
same,growth inhibition,[11]; at 100.0 µM,92% (active)
same,growth inhibition,[12]; [17],0%
same,growth inhibition,[12]; [18],68%
same,growth inhibition,[12]; at 50.0 µM,67.2%
same,growth inhibition,[13]; at 1.2 µM,28%
same,growth inhibition,[13]; at 3.7 µM,30%
same,growth inhibition,[13]; at 11.0 µM,29%
same,growth inhibition,[13]; at 33.0 µM,41%
same,growth inhibition,[13]; at 100.0 µM,91% (active)
